NPC1 promoter act: NPC1 promoter activation; Potency, µM (top dose mostly 9.22 µM), actives largely listed as activators; actives 2.4% (n = 320,000); AID 485313; Huh7 NPC1 promoter luciferase reporter, 24 h; note: nearly all actives have a fitted effect of over 60% in size
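Huh7 cells stably carrying NPC1 promoter–luciferase, plated in Opti-MEM with 10% FBS for 2 h, were exposed to compound in DMSO for 24 h at 37 °C; luciferase reagent was added for 10 min and luminescence read.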
FLuc counter: firefly luciferase modulation, counter-screen for miR-21 project | P08659 | purified FLuc, Km substrates, luminescence inhibition | Potency, µM (series often up to 57.5 µM), usual class: inhibitors | actives 6.9% (n = 360,000) | AID 588342; note: nearly all actives have a fitted effect of over 55% in size
Target sequence (P08659 whole entry, looked up): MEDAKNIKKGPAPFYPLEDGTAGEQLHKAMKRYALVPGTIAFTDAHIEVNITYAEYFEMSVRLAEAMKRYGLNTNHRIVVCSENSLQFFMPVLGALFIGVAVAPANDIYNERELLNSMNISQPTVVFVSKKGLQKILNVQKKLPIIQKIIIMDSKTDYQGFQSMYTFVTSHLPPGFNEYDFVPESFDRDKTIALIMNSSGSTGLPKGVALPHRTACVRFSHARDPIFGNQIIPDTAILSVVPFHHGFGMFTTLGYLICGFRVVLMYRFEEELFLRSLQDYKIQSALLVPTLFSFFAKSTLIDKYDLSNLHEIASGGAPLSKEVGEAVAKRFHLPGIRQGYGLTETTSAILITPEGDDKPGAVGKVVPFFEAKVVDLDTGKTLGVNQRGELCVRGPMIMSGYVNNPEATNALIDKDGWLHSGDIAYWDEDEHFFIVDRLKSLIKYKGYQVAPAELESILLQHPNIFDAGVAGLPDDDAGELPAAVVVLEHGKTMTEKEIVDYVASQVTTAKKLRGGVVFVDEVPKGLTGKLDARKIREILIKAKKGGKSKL
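Biochemical qHTS of compounds, final roughly 60 µM downward over six points, against 10 nM purified firefly luciferase using Km concentrations of substrates (10 uM D-luciferin, 10 uM ATP) in Tris acetate pH 7.5 buffer; luminescence output.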
Rab9 promoter act: Rab9 promoter activation. Huh7 Rab9 promoter-luciferase reporter, luminescence, 24 h. Potency, µM (top dose mostly 9.22 µM), hits mostly activators. actives 2.8% (n = 320,000). AID 485297; note: nearly all actives have a fitted effect of over 60% in size
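Steps: seed 1500 Huh7 Rab9-luc cells per well, rest 2 h at 37 °C; add compound in DMSO; incubate 24 h; add luciferase reagent, 10 min ambient; read luminescence.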
ELG1 genotox: inducers of genotoxicity in HEK293T ELG1-luciferase cells | actives 1.3% (n = 330,000) | HEK293T ELG1-luciferase reporter, luminescence, 16 h | Potency, µM (top dose mostly 46 µM), usual class: activators | AID 504466; note: nearly all actives have a fitted effect of over 60% in size
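HEK293T cells expressing luciferase-tagged ELG1 were exposed to compound or DMSO vehicle for 16 hr at 37 °C and 5% CO2. Luciferase activity was then measured with ONE-Glo after 30 min at room temperature.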
SMN2 splice up: SMN2 splice variant enhancement. actives 2.8% (n = 210,000). AID 1458. Potency, µM (top dose mostly 46.1 µM), most hits filed as activators. HEK293 SMN2-luciferase splicing reporter, luminescence, 30-36 h; note: nearly all actives have a fitted effect of over 55% in size
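HEK293 cells carry an SMN2 […]–luciferase reporter in which exon 7 inclusion puts luciferase in frame. Cells were plated 10-12 h before compound addition, then incubated 30-36 h at 37C. ONE-Glo luminescence was read; sodium butyrate at 4.5 mM final served as control.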
Hits are given with their value; 0 = inactive; ? = inconclusive; - = no result shown. An excerpt weighted towards active compounds, which were near 7.5% of everything screened. Calls come from the whole dose curve; as a rule, active = well fitted curve in the direction sought with a large enough effect; inconclusive = small, poorly fitted or top-dose-only effect, or another doubt; inactive = no such curve, though single readings can be large; an effect the other way counts as inactive or inconclusive.

SMILES	NPC1 promoter act	FLuc counter	Rab9 promoter act	ELG1 genotox	SMN2 splice up
CN(C)CC(=O)Nc1nc(-c2ccccc2)cs1	0	?	0	0	0
COc1cccc(-c2ccnc3c(-c4ccc(F)cc4)c(C)nn23)c1	-	8.5µM	-	-	0
COc1cccc(-c2ccnc3c(-c4ccccc4)c(C)nn23)c1	-	11µM	-	-	?
CCNC(=S)NNC(=O)c1cc(-c2cccc(OC)c2)nc2ccccc12	0	0.67µM	0	?	?
COC(=O)c1sccc1NC(=O)/C=C\c1ccc(Cl)cc1Cl	?	?	3.98µM	0	0
O=C(O)C(=O)/C(=C\c1ccsc1)c1ccc2ccccc2n1	0	?	0	?	-
CC(=O)Nc1ccc(-c2csc(N/N=C(/C)c3ccccc3)n2)cc1	0	21.3µM	0	0	-
Cc1ccc(C2NS(=O)(=O)N=C2N)cc1 (configuration not stated)	0	0	0	0	0
CCc1nn(CCCC(=O)N2CCc3ccccc3C2)c(=O)c2cc3occc3n12	0	0	0	0	0
Cc1occc1C(=O)Nc1cc(C(F)(F)F)ccc1Cl	0	0	0	0	25µM
C=CCSC1=N/C(=C\c2ccc(C)o2)C(=O)S1	0	15.1µM	0	0	0
O=C1CCc2ccc(NS(=O)(=O)c3ccc(F)cc3)cc2N1	0	0	0	18µM	?
C/C(=N\NC(=O)c1cc(Br)ccc1O)c1ccccn1	?	16.9µM	?	20.6µM	-
Clc1ccc(Nc2ncnc3c2cnn3-c2ccccc2)cc1	?	13µM	?	12µM	0
O=C(c1ccc(Cl)c(S(=O)(=O)N2CCOCC2)c1)N(Cc1nnc(-c2ccccc2Cl)o1)C1CC1	0	0	0	0	-
Cc1cc(C(=O)CSc2nc(N)cc(N)n2)c(C)n1C1CC1	0	0	0	0	0
COc1ccc(/C=C2\CC/C(=C\c3ccc(OC)cc3OC)C2=O)c(OC)c1	0	?	0	?	0
O=C(Nc1ccccc1)[C@@H]1[C@@H]2C(=O)N(c3ccc(F)cc3)C(=O)[C@@H]2[C@H]2C=CC=NN21	0	?	0	0	-
COc1ccc(C(=O)N/N=C/c2sc(=O)n(Cc3cccc(C(=O)O)c3)c2Cl)cc1	0	27µM	0	0	-
CCOC(=O)c1c(C)oc2c1cc(O)c1ccccc12	?	2.4µM	0	?	0
O=C(NC1CCCCC1)c1ccc(Br)o1	0	0	0	0	0
O=C(CN1C(=O)C2CC=CCC2C1=O)Nc1nc(-c2ccc(F)cc2)cs1 (configuration not stated)	0	-	0	0	-
O=C(CCc1nnc(CCCc2ccccc2)o1)N1CCCCCC1	?	21µM	?	?	-
O=C(CSc1nc2c(c(=O)n1-c1ccccc1)SCC2)N1CCN(c2ccccc2)CC1	0	0	0	0	0
O=C(COC(=O)CCCSc1nc2ccccc2[nH]1)Nc1cccc(F)c1	0	13µM	0	0	-
SMILES	NPC1 promoter act	FLuc counter	Rab9 promoter act	ELG1 genotox	SMN2 splice up
Nc1ccccc1SCC(=O)N1CCc2ccccc21	?	16.9µM	?	?	0
CC(SCc1cc(=O)n2c([nH]c3ccccc32)c1C#N)C(=O)O (configuration not stated)	0	?	0	0	0
CC1=C(c2ccc(F)cc2)[N+](=O)C(C)(C)N1[O-]	0	26.9µM	0	0	-
CCC(Oc1ccccc1)C(=O)Nc1nnc(C(F)(F)F)s1 (configuration not stated)	0	0	0	0	0
COCCCNC(=O)CC(=O)N/N=C\c1ccc(SC)cc1	0	0	0	0	-
CC(=O)Nc1ccc(NC(=O)Nc2ccccc2)cc1	?	16.9µM	?	0	-
CC(=O)Oc1ccc(C(=O)Nc2nnc(C)s2)cc1	0	21µM	0	?	0
Cc1ccc(SCC(=O)OCC(=O)NCc2ccco2)cc1	0	0	0	0	-
Cc1ccc(Nc2nnc(SC/C(O)=C(\C#N)c3nc4ccccc4[nH]3)s2)c(C)c1	0	?	0	0	0
COc1ccc(Br)cc1S(=O)(=O)Nc1cc(-c2cn3ccccc3n2)ccc1C	-	?	-	-	0
CN1CCc2c(sc3ncn4nc(-c5ccccc5O)nc4c23)C1	0	?	0	0	?

From PubChem
